Reference: PubChem BioAssay AID1852 (Sanford-Burnham Center for Chemical Genomics, 2009)
Hit rate of the full screen: of about 2,500 compounds, about 1,100 (44%) were called active.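 How the source made its calls: active means inhibition above 50% at 4 µM in the single-point screen; inactive means inhibition of 50% or less.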 The set was probably picked from earlier hits. The list shows a part of the results.

experiment: TNF-a-driven NF-kB reporter inhibitors, primary screen, selectivity assay for NOD1/NOD2 signaling inhibitor project, cell-based, HEK293T NF-kB-Luc, luminescence (AID 1852); settings: TNF-a induced, 14 h, at 4 µM, stronger effect = higher value

inhibition, inactive:
O=C(Nc1sc2c(c1C(=O)O)CCCC2)c1ccccc1Cl 25%
CC(C)NC(=O)c1sc(=S)n2c1[nH]c(=O)c1ccc(C(=O)NCCc3ccc(Cl)cc3)cc12 42.5%
CCn1cc([N+](=O)[O-])c(C(=O)N2N=C(c3ccc4ccccc4c3)CC2c2cc(Br)ccc2O)n1 (configuration not stated) -56.7%
CC(C)(C)C1CCC2(CC1)C(C#N)=C(SCC(=O)NC1CCCCC1)NC(=O)C2C#N (configuration not stated) -10.7%
CCC1C/C(=C\c2cc(OC)c(OC)cc2OC)C(=O)/C(=C/c2cc(OC)c(OC)cc2OC)C1 (configuration not stated) 36.6%
COc1cccc(NS(=O)(=O)c2ccc(Br)s2)c1 -23.8%
O=C(Oc1c(-c2ccccc2)c(=O)n2c3c(cccc13)CC2)c1ccc(F)cc1 49.3%
COc1ccc(OC)c(CCNC(=O)C(C)n2nc(C)c3c(C)n(-c4ccc(C)cc4)nc3c2=O)c1 (configuration not stated) 49.3%
COc1cc(S(=O)(=O)NCc2ccncc2)ccc1Br 45.8%
N=c1c2c(n(Cc3ccc(Cl)cc3)c3c1CCC3)CCC2 12.4%
CC(=O)c1cn(CCOc2ccccc2C)c2ccccc12 46.6%
O=C(CCl)Nc1cc(-c2ccccc2)nn1-c1ccccc1 -25.8%
O=C(c1ccc(S(=O)(=O)N2CCCCC2)cc1)N1CCN(CCN2C(=O)c3cccc4cccc(c34)C2=O)CC1 31%
CC(C)(C)CC(=O)Nc1ccc(S(=O)(=O)N2CCCC2)cc1 15.8%
CCOc1ccc(NC(=O)Nc2nc(SCC)ns2)cc1 12.2%
Cc1cc(C(=O)Nc2nc(-c3ccccn3)cs2)ccc1[N+](=O)[O-] -1%
C[C@@H](C(=O)NCCc1ccccc1)N1C(=O)N2CCc3c([nH]c4ccccc34)[C@@]2(C)C1=O 38.1%
CC1=CC(=O)C=C(C)C1=NOS(=O)(=O)c1ccccc1 48.1%
CCCNc1c(NS(=O)(=O)c2ccc3c(c2)CCCC3)c(=O)oc2ccccc12 -3.6%
COc1cc(/C=N\NC(=O)c2ccc(-c3ccccc3)cc2)cc(Br)c1O 43%
COC(=O)CSc1nnc(-c2sc3ccccc3c2Cl)o1 48.5%
C[C@@H](C(=O)Nc1ccc2ccccc2c1)[C@@H]1C[C@@]1(C)[C@@H](NC(=O)c1cccnc1)c1ccccc1 11%
CCC(=O)N1c2ccc(S(=O)(=O)N3CCN(c4ccc([N+](=O)[O-])cc4)CC3)cc2CC1C (configuration not stated) 26.6%
CC(C)(C)c1ccc(C(=O)O/N=C(\N)c2ccccn2)cc1 22.5%
COc1ccc(/C=C/C(O)=C2/C(=O)N(C)C3(C)CC2c2ccccc2O3)cc1 (configuration not stated) -8.9%
C/C(=N\NC(=O)c1ccc(Cl)cc1)c1ccc(Br)s1 9.8%
O=[N+]([O-])c1ccc(NC(=S)NCCc2ccc(F)cc2)cc1 18.3%
CCCc1cc(NC(=O)CCl)n(-c2ccccc2)n1 40.2%
Cc1ccc(SCc2cc(=O)[nH]c(SCC(=O)Nc3cc(Cl)ccc3Cl)n2)cc1 28.1%
Cc1c(C(=O)N2CCN(c3ccc(F)cc3)CC2)sc2ncnc(N3CCN(c4ccccn4)CC3)c12 15.6%
Cc1cc(C(=O)CSc2nnc(-c3ccco3)o2)c(C)n1-c1ccc2c(c1)OCCO2 10.1%
CCCCn1c(SCC(=O)N2CCN(c3ccccc3)CC2)nc2ccsc2c1=O 28.9%
O=C(CN1C(=O)c2cccnc2Oc2ccc(Cl)cc21)NC1CCCCCC1 25.9%
C/C(=N\NC(=O)c1ccc(Cl)c(Cl)c1)c1ccc(Br)s1 40.4%
Cc1nc(C)c(-c2ccc(SCC(=O)Nc3cccc(Cl)c3)nn2)s1 35%
COC(=O)c1ccc(NC(=O)c2ccccc2NS(=O)(=O)c2ccccc2)cc1 32.6%
O=C(CSc1nnc2ccc3ccccc3n12)N1CCOCC1 -57.3%
Cc1cc(-c2ccc(C)c(S(=O)(=O)N3CCN(c4ccc(F)cc4)CC3)c2)on1 41%
COc1ccc(OC)c(-c2csc(NC(=O)C3=NNC(=O)CC3)n2)c1 37.1%

inhibition, active:
CCOc1ccccc1CNC(=O)Cn1nc(C)c2c(C)n(-c3ccc(C)cc3)nc2c1=O 55%
N#C/C(=C(/O)COC(=O)CSc1ccc2ccccc2c1)c1nc2ccccc2[nH]1 90.4%
CCOc1ccc(S(=O)(=O)Nc2cc(SCC(=O)O)c(O)c3ccccc23)cc1 92.5%
N#CC1=C(SCC(=O)NC23CC4CC(CC(C4)C2)C3)NC(=O)C(C#N)C12CCCCC2 (configuration not stated) 66.1%
Cc1ccc(-c2csc(NC(=O)c3ccc4c(=O)n5c(nc4c3)CCCCC5)n2)cc1 97.1%
Cc1cc(Br)ccc1NC(=O)CNC(=O)Cn1ncc(Cl)c(Cl)c1=O 94.4%
CCCc1nc2c(=O)n(C)c(=O)nc-2n(C)n1 105%
N=C1SC(c2ccccc2)C(=O)N1c1ncc(Cc2ccccc2)s1 (configuration not stated) 107%
O=C(NCc1ccccc1)c1sc(=S)n2c1[nH]c(=O)c1ccccc12 73.6%
O=[N+]([O-])c1ccc(N/N=C/c2sc(N3CCOCC3)nc2-c2ccccc2)c(S(=O)(=O)Nc2ccc(Cl)cc2)c1 60.9%
O=C(/C=C/c1ccc([N+](=O)[O-])s1)N1CCCCC1 54.6%
O=C(NCc1ccco1)c1sc(=S)n2c1[nH]c(=O)c1ccccc12 54.1%
N=C1S/C(=C\c2ccco2)C(=O)N1c1nccs1 105%
CCN(CCn1cccn1)C(=O)CC1C(=O)NCCN1CCc1ccccc1 (configuration not stated) 50.2%
O=C(N/N=C/c1ccc([N+](=O)[O-])o1)c1ccc2c(c1)OCO2 71.8%
O=C(N/N=C\c1c(O)ccc2ccccc12)c1ccc(O)cc1 69.4%
CCOc1ccc(-n2c(C)c(C(C)=O)c3cc(OC(C)=O)ccc32)cc1 78.7%
CC(=O)Nc1ccc(S(=O)(=O)Nc2ccc3c(c2)CCC3)cc1 85%
Cc1ccc(S(=O)(=O)N2CCN(c3ncnc4sccc34)CC2)cc1 52.6%
COc1ccc(-n2nc(C#N)c(Cl)cc2=O)cc1 59.1%
COc1cccc(CN(C)C(=O)CNC(=O)c2ccc(-c3ccccc3)cc2)c1OC 57%
CC[n+]1ccc(/C=C/c2ccc(N(C)C)cc2)c2ccccc21 62.5%
CCn1nc(C)cc1C(=O)NC1CCCc2c1cnn2-c1ccc(C)c(C)c1 (configuration not stated) 58.9%
Cc1cccc(-n2c(SCC(=O)N3CCC(C(=O)O)CC3)nc3ccccc3c2=O)c1C 74.3%
COc1ccc(-n2c(C)c(C(C)=O)c3cc(O)ccc32)cc1 72.1%
COc1ccc2cc3c(N)nn(C(=O)C4CCC(C(C)(C)C)CC4)c3nc2c1 (configuration not stated) 104%
O=C(c1ccc(S(=O)(=O)c2cccc(Cl)c2)c([N+](=O)[O-])c1)N1CCN(Cc2ccccc2)CC1 53.1%
Cc1ccc(S(=O)(=O)Nc2ccccc2C(=O)Nc2nc(-c3ccc(F)cc3)cs2)cc1 79.9%
